Data on 10 molecules can be found in PubChem BioAssay.

The nature of assay [1]: HepG2 liver cancer cell viability effects, profiling panel, resazurin fluorescence, 24 h, PK04 Diversity Set (AID 1172). As to conditions: higher = more signal.
A short description of assay [2]: basal S. cerevisiae growth modulation, no modifier, primary screen, OD600, strain BY4716, 24 h, basal condition (AID 1173). The conditions noted are these: OD600, 24 h, higher = more signal, called active from +8 up or from −8 down.
Assay [3] in a line: MM1S myeloma cell viability, profiling panel, resazurin fluorescence, basal, 24 h, PK04 Diversity Set (AID 1174). As to conditions: higher = more signal, called active from +8 up or from −8 down. A general note: The colour change of resazurin is a common sign of viable cells or microbes.
The target of assay [4] is Dihydroorotate dehydrogenase (quinone), mitochondrial (Plasmodium falciparum (isolate 3D7)) (UniProt Q08210). The assay can be described thus: PfDHODH enzyme inhibitors, primary screen, biochemical, C-terminal His tag, absorbance 600 nm (AID 1175).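 Note: recombinant parasite enzyme with a five histidine tag at its C terminus.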 As to conditions: DCIP absorbance 600 nm, higher = more signal, called active from +8 up or from −8 down.
Sequence of Dihydroorotate dehydrogenase (quinone), mitochondrial (Plasmodium falciparum (isolate 3D7)) (Q08210 whole entry, looked up): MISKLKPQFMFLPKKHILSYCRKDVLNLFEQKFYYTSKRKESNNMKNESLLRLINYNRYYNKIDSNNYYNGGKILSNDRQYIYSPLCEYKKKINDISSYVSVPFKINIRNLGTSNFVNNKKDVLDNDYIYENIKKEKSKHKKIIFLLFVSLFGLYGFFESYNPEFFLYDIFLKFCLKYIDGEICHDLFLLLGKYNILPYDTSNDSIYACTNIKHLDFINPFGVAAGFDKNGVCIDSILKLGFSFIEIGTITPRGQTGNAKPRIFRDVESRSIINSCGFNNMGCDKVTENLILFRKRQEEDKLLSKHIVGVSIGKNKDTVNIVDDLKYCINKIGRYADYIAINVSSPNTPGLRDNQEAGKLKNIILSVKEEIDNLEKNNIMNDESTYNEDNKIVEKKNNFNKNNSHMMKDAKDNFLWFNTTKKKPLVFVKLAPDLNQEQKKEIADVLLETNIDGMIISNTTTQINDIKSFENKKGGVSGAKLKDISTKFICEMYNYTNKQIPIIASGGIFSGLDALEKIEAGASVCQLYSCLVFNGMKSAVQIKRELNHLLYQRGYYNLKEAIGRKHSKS
Assay [5] in a line: P. aeruginosa biofilm formation inhibitors, primary screen, strain PAO1, LB-PBS medium, absorbance 600 nm (AID 1176). As to conditions: P. aeruginosa PAO1 growth/biofilm, A600, 12 h; higher = more signal.
Assay [6] in a line: S. cerevisiae RM11-1a growth modifiers, primary screen, strain RM11-1a, OD600, basal, 24 h (AID 1177).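 Note: cultures grown under basal conditions with no added stressor.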 The conditions noted are these: OD600, 24 h, higher = more signal, called active from +8 up or from −8 down.
A short description of assay [7]: E. coli acrAB mutant growth effects, primary screen, E. coli filamentation inducers, strain DRC39, OD650, 24 h (AID 1178).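 Note: growth measured as culture turbidity by optical density at 650 nm.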 As to conditions: higher = more signal, called active from +8 up or from −8 down.
Assay [8] can be described thus: E. coli acrAB mutant growth effects, primary screen, E. coli filamentation inducers, strain DRC39, OD650, 48 h (AID 1179).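 Note: screen aims at cell division blockers that make cells filament.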 As to conditions: E. coli DRC39 delta-acrAB growth, higher = more signal, called active from +8 up or from −8 down.
A short description of assay [9]: RPMI8226 myeloma cell viability, profiling panel, resazurin fluorescence, basal, 24 h, PK04 Diversity Set (AID 1180).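 Note: RPMI8826 multiple myeloma cell line at 5000 cells per well.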 As to conditions: higher = more signal.
For assay [10], the target named is E3 ubiquitin-protein ligase XIAP (Homo sapiens) (UniProt P98170). The assay can be described thus: XIAP binders, primary screen, biophysical, small-molecule microarray, fluorescence 635 nm (AID 1181).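 Note: score merges 667 nm emission and signal to noise over triplicate slides.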 As to conditions: small-molecule microarray binding, higher = more signal.
Sequence of E3 ubiquitin-protein ligase XIAP (Homo sapiens) (P98170 whole entry, looked up): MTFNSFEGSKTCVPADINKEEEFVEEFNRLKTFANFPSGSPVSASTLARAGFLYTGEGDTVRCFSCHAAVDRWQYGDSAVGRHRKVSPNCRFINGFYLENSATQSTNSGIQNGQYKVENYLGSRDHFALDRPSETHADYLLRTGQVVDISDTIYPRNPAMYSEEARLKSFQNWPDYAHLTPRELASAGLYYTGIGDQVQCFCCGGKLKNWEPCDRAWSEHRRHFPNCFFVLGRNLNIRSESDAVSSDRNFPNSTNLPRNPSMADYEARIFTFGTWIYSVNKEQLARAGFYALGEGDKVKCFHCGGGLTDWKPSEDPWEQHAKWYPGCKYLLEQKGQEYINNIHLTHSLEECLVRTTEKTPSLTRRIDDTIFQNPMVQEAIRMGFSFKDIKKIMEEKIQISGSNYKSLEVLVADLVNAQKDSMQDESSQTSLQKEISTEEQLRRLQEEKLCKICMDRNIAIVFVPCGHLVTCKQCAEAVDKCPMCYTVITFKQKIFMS
Assay [11] relates to XIP peptide (Xip251-270) binding. The assay can be described thus: small-molecule binders of XIP peptide, primary screen, biochemical, small-molecule microarray, fluorescence 635/667 nm, 0.1 µg/mL protein (AID 1182). As to conditions: fluorescent protein binding, 635 nm, higher = more signal, called active from +8 up or from −8 down.
The test system of assay [12] is XIP peptide (Xip251-270). The assay can be described thus: small-molecule binders of XIP peptide, primary screen, biochemical, small-molecule microarray, fluorescence 635/667 nm, 0.5 µg/mL protein (AID 1183). The conditions noted are these: small-molecule microarray binding, fluorescence 635 nm; higher = more signal.
Assay [13] in a line: Plasmodium falciparum growth inhibition, primary screen, strain 3D7, DAPI fluorescence, 100 nL (AID 1184).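 Note: parasites grown inside human red blood cells in medium with human serum.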 The conditions noted are these: P. falciparum 3D7 growth, 3 d, higher = more signal.
Assay [14] concerns the target Homeobox protein Hox-A13 (Mus musculus) (UniProt Q62424). The assay can be described thus: inhibitors of HoxA13-DNA binding, primary screen, biochemical, fluorescence polarization, labeled oligonucleotide (AID 1185). As to conditions: 15 min, higher = more signal, called active from +8 up or from −8 down. On the technique in general: In fluorescence polarisation assays a small probe gives low polarisation when free and higher when bound to something large.

Assay [15] is described as follows: inhibitors of hydroxyurea-induced Chk1 phosphorylation, primary screen, imaging, HeLa, phospho-Chk1 antibody, percent positive cells (AID 1186). The conditions noted are these: hydroxyurea-induced phospho-Chk1 immunofluorescence imaging, higher = more signal.
A short description of assay [16]: inhibitors of hydroxyurea-induced Chk1 phosphorylation, primary screen, imaging, HeLa, phospho-Chk1 nuclear intensity (AID 1187). The conditions noted are these: hydroxyurea-induced phospho-Chk1 immunofluorescence imaging, higher = more signal.

Activity calls are given as the source filed them. Unless noted, the rule behind the calls is not given here.

Sequence of Homeobox protein Hox-A13 (Mus musculus) (Q62424 whole entry, looked up): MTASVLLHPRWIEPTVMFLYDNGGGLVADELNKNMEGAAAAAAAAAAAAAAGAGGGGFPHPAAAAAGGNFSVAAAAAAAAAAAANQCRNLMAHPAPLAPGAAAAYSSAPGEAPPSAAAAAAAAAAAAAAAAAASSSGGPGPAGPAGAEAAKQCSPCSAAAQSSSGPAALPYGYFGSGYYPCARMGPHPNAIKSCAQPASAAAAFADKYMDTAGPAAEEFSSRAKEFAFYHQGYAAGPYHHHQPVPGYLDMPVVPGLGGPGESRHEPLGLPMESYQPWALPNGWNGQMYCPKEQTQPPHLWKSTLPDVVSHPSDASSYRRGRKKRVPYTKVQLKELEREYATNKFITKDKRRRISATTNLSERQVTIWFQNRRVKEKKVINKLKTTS

As to `C=CC[C@@]1(C(=O)NCCN2CCOCC2)N=C(c2ccc(OCCCO)cc2)O[C@@H]1c1ccccc1CN=[N+]=[N-]`, the z-score is -0.0014 in assay [1]; -1.4 (inactive) in assay [2]; 0.331 (inactive) in assay [3]; 0.466 (inactive) in assay [5]; -0.425 (inactive) in [6]; 0.677 (inactive) in assay [7]. Besides, the z-score in assay [8] is -0.498 (inactive); in assay [9], -0.354; in assay [13] it was -2.13; in [14], -1.05 (inactive); in [15], -0.336 (inactive); in assay [16] it was -0.254 (inactive). Besides, the composite z-score in assay [4] is 0.45 (inactive); in [10], 0.272; in assay [11] it was 1.21 (inactive); in [12], 0.818.
As to `COCCn1c(C(=O)N(C)C)cc2c1C[C@H]1CN(C(=O)c3ccccc3)[C@@](Cc3ccc(F)cc3)(C(=O)OC)[C@@H]21`, the z-score in assay [1] is -0.473; in assay [2], 0.717 (inactive); in assay [3], -0.665 (inactive); in [5], 0.535 (inactive); in [6] it was 1.02 (inactive); in [7], 0.0751 (inactive). Besides, the z-score in [8] was 0.223 (inactive); in assay [9], -0.38; in assay [13] it was -0.292; in [14] it was -4.93 (inactive); in assay [15], 0.562 (inactive); in [16], 0.478 (inactive). The composite z-score is -0.0005 (inactive) in assay [4], 0.0447 in assay [10], 0.112 (inactive) in assay [11] and 0.0743 in assay [12].
Consider `C=CCN1C(=O)[C@]2(Cc3ccccc31)N=C(c1ccc(OCCCO)cc1)O[C@@H]2c1ccccc1`, for which the z-score was -1.05 in assay [1]; -2.22 (inactive) in [2]; -1.48 (inactive) in assay [3]; 0.134 (inactive) in assay [5]; 0.821 (inactive) in [6]; -1.3 (inactive) in assay [7]. The z-score in assay [8] was -0.802 (inactive); in assay [9], -1.33; in [13] it was -2.07; in [14], -4.97 (inactive); in assay [15], -0.149 (inactive); in assay [16], 0.0449 (inactive). The composite z-score in assay [4] was -0.699 (inactive); in [10], -0.0062; in [11] it was 0.526 (inactive); in assay [12], 0.791.
Consider `CCOC1=C2C(c3ccc(C)cc3)N(S(=O)(=O)c3ccc(C)cc3)CC2n2c(=O)n(-c3ccccc3)c(=O)n2C1` (stereo not given), for which the z-score in assay [1] was -0.994; in assay [2], 1.21 (inactive); in [3], -0.932 (inactive); in [5], -0.172 (inactive); in [6], 0.135 (inactive); in assay [7], -0.15 (inactive). The z-score in [8] is 0.717 (inactive); in assay [9] it was -0.774; in assay [13], -0.102; in assay [14], -0.865 (inactive); in assay [15], -0.562 (inactive); in assay [16], 0.0267 (inactive). The composite z-score in [4] was -2.05 (inactive); in [10] it was 0.199; in [11] it was 0.346 (inactive); in assay [12] it was 0.846.
For `COCCOC(=O)N1C(=O)[C@@]2(c3cc(C#CCC(C(=O)OC)C(=O)OC)ccc31)[C@H](c1ccccc1OCCO)N1[C@H](c3ccccc3)[C@H](c3ccccc3)OC(=O)[C@H]1[C@@H]2C(=O)Nc1nc2ccccc2s1`, the z-score is 0.513 in [1]; -0.561 (inactive) in assay [2]; 0.951 (inactive) in assay [3]; 3.41 (inactive) in assay [5]; -0.929 (inactive) in assay [6]; 1.28 (inactive) in [7]. Moreover, the z-score is 1.76 (inactive) in [8]; 0.599 in assay [9]; -1.53 in [13]; 3.51 (inactive) in assay [14]; -0.5 (inactive) in [15]; -0.31 (inactive) in assay [16]. For the same molecule, the composite z-score in assay [4] is -1.19 (inactive); in assay [10] it was -0.0785; in assay [11], 0.83 (inactive); in assay [12] it was 0.862.
For `C=C(COC)/C(=C/C[C@H](OC(C)=O)c1ccccc1OCCO)c1cnc2ccccc2c1`, the z-score in assay [1] is -0.192; in assay [2], 1.36 (inactive); in [3], -0.885 (inactive); in assay [5], 1.57 (inactive); in assay [6] it was 1.19 (inactive); in [7], -0.447 (inactive). Moreover, the z-score in assay [8] was -0.334 (inactive); in assay [9], -0.784; in [13], -2.82; in assay [14], -5.24 (inactive); in [15], 0.134 (inactive); in assay [16] it was 0.19 (inactive). For the same molecule, the composite z-score in assay [4] was -2.14 (inactive); in [10], -0.173; in assay [11], 0.384 (inactive); in assay [12], 0.0219.
`NC(=O)[C@]1(Cc2ccccc2)N=C(c2ccc(OCCCO)cc2)O[C@@H]1c1ccccc1`: the z-score in assay [1] is -0.3; in assay [2] it was -1.06 (inactive); in [3], -1.02 (inactive); in assay [5], 0.246 (inactive); in assay [6], 0.569 (inactive); in assay [7], 0.0671 (inactive). In addition, the z-score in [8] is -1.24 (inactive); in assay [9], -0.189; in [13], -2.04; in [14], -5.25 (inactive); in assay [15], -0.0614 (inactive); in [16] it was -0.209 (inactive). Besides, the composite z-score in assay [4] is 0.417 (inactive); in assay [10] it was 0.16; in assay [11], -0.0696 (inactive); in assay [12], 0.0178.
Take `CO[C@H]1O[C@H](CO)[C@@H](OC(=O)Nc2ccc(C(F)(F)F)cc2)[C@H](OC(=O)Nc2ccccc2)[C@@H]1OC(=O)Nc1ccccc1`: the z-score in assay [1] was -0.5; in [2], -0.332 (inactive); in [3] it was -1.34 (inactive); in assay [5] it was 0 (inactive); in [6], 0.0212 (inactive); in assay [7] it was 0.886 (inactive). Further, the z-score is -0.053 (inactive) in assay [8]; -0.771 in assay [9]; -0.0799 in assay [13]; -5.23 (inactive) in assay [14]; 0.666 (inactive) in assay [15]; 0.389 (inactive) in assay [16]. Besides, the composite z-score in assay [4] is -0.798 (inactive); in [10], 0.0468; in [11] it was 0.384 (inactive); in [12] it was 0.62.
`C#C[C@H]1Oc2ccccc2S(=O)(=O)N2CCC[C@@H]12`: the z-score is -0.87 in assay [1]; -0.454 (inactive) in assay [2]; -0.482 (inactive) in assay [3]; -0.0582 (inactive) in [5]; -0.0887 (inactive) in assay [6]; 0.0374 (inactive) in assay [7]. Besides, the z-score in [8] is -0.29 (inactive); in [9] it was -0.652; in assay [13], 0.562; in assay [14] it was -1.15 (inactive); in [15] it was 0.528 (inactive); in assay [16] it was 0.526 (inactive). The composite z-score in assay [4] was 0.112 (inactive); in assay [10], -0.299; in assay [11], -0.267 (inactive); in [12], -0.286.
For the molecule `O=C1O[C@@H](c2ccccc2)[C@@H](c2ccccc2)N2[C@@H](c3ccc(O)cc3)[C@]3(C(=O)Nc4ccccc43)[C@@H](C(=O)N3CCCCCCC3)[C@H]12`, the z-score is 0.305 in [1]; 0.189 (inactive) in [2]; -1.05 (inactive) in assay [3]; 1.34 (inactive) in assay [5]; 1.19 (inactive) in [6]; 0.36 (inactive) in assay [7]. Further, the z-score is -1.16 (inactive) in assay [8]; -1.01 in assay [9]; -1.54 in assay [13]; 3.1 (inactive) in assay [14]; 0.242 (inactive) in assay [15]; 0.883 (inactive) in assay [16]. In addition, the composite z-score is 0.0791 (inactive) in assay [4], 0.613 in assay [10], 3.19 (inactive) in assay [11] and 0.862 in [12].
